Test systems include NCI-H226 lung; NCI-H322M lung; HOP-62 NSCLC; NCI-H460 lung; NCI-H522 lung; A549/ATCC NSCLC; 786-0 renal; COLO 205 colon; DU-145 prostate.
Holding throughout (assay): NCI-60 one-dose screen, 48 h (100 = growth as untreated, 0 = no growth, -100 = all killed)
What all share (conditions): 10 µM

The panel holds about 83,000 compounds, 20% with a hit somewhere; the sample as a whole holds those more often.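 Assay: single dose, 48 h. Readout: percent growth (0 = no net growth; negative = cell death). Active: <10.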 Unmarked numbers belong to inactive results. Activity calls are given as the source filed them.

Take `COc1ccc(-c2nn(-c3cccc(NC(=O)Nc4ccc(Cl)c(C(F)(F)F)c4)c3)cc2-c2ccncc2)cc1Cl`: the growth is 22.4% in the experiment on NCI-H226 lung; 19.1% with NCI-H322M lung; 25.2% in the experiment on HOP-62 NSCLC; 1.08% (active) with NCI-H460 lung; -8.34% (active) in the experiment with NCI-H522 lung; 8.45% (active) in the experiment on A549/ATCC NSCLC. In addition, the growth in the experiment on 786-0 renal is 19%; in the experiment with COLO 205 colon it was -33.3% (active); in the experiment with DU-145 prostate, 22.7%.
Regarding `O=C(Nc1cccc(-n2cc(-c3ccncc3)c(-c3ccc(O)c(Cl)c3)n2)c1)c1ccc(Cl)c(Cl)c1`, the growth in the experiment on NCI-H226 lung was 80.6%; in the experiment on NCI-H322M lung, 77.3%; in the experiment with HOP-62 NSCLC, 67.7%; with NCI-H460 lung it was 20.8%; in the experiment on NCI-H522 lung, 41.5%; in the experiment with A549/ATCC NSCLC, 41.2%. The growth was 55.3% in the experiment with 786-0 renal, 102% in the experiment on COLO 205 colon and 80.5% in the experiment on DU-145 prostate.
Turning to `COc1cc(/C=N/NC(=O)c2ccccc2Nc2ccnc(C(F)(F)F)c2)ccc1O`, the growth in the experiment on NCI-H226 lung is 238%; in the experiment with NCI-H322M lung, 130%; in the experiment on HOP-62 NSCLC it was 110%; in the experiment with NCI-H460 lung, 108%; with NCI-H522 lung, 102%; in the experiment with A549/ATCC NSCLC, 66.9%. Besides, the growth was 106% with 786-0 renal, 115% with COLO 205 colon and 130% in the experiment with DU-145 prostate.
Turning to `CCCCCCCCCCCCCCCCCCOCC(COCCOCC[N+]1(CCCCCC(=O)[O-])CCCC1)Oc1ncccn1` (stereo not given), the growth was 56% in the experiment on NCI-H226 lung; 101% in the experiment with NCI-H322M lung; 21.3% with HOP-62 NSCLC; 23.7% in the experiment with NCI-H460 lung; 12.9% with NCI-H522 lung; 51.2% in the experiment with A549/ATCC NSCLC. The growth with 786-0 renal was 52.8%; with COLO 205 colon, -17.2% (active); with DU-145 prostate, 77.6%.
In the case of `CC1CN(Cc2ccccc2)C(=O)NC1=O` (stereo not given), the growth in the experiment with NCI-H226 lung is 106%; in the experiment on NCI-H322M lung it was 122%; with HOP-62 NSCLC, 105%; in the experiment on NCI-H460 lung, 109%; in the experiment with NCI-H522 lung, 91.8%; in the experiment on A549/ATCC NSCLC, 103%. Further, the growth in the experiment on 786-0 renal is 112%; in the experiment on COLO 205 colon, 108%.
Turning to `O=c1oc2cc(OS(=O)(=O)c3ccccc3)ccc2c2c1CCCCC2`, the growth is 59.6% in the experiment with NCI-H226 lung; 82.6% in the experiment on NCI-H322M lung; 78.2% with HOP-62 NSCLC; 28.4% with NCI-H460 lung; 66.4% in the experiment with NCI-H522 lung; 34.7% in the experiment on A549/ATCC NSCLC. The growth is 68.8% in the experiment on 786-0 renal, 31.1% in the experiment on COLO 205 colon and 84.8% with DU-145 prostate.
As to `c1ccc(CP(Cc2ccccc2)c2ccccc2)cc1`, the growth in the experiment with NCI-H226 lung was 105%; in the experiment on NCI-H322M lung, 87.3%; with HOP-62 NSCLC, 99.4%; with NCI-H460 lung it was 112%; in the experiment with NCI-H522 lung, 83.1%; in the experiment with A549/ATCC NSCLC it was 97%. The growth is 93.5% with 786-0 renal, 106% in the experiment on COLO 205 colon and 113% in the experiment on DU-145 prostate.
As to `C[N+](C)(C)c1ncnc2nc[nH]c12`, the growth is 99.1% with NCI-H226 lung; 67% in the experiment on NCI-H322M lung; 98% with HOP-62 NSCLC; 97.1% in the experiment on NCI-H522 lung; 108% in the experiment on A549/ATCC NSCLC; 89.8% in the experiment with 786-0 renal. The growth in the experiment with COLO 205 colon was 104%; in the experiment with DU-145 prostate, 116%.
For `Cc1ccc(NC(=O)Nc2c(Cl)cccc2Cl)cn1`, the growth in the experiment on NCI-H226 lung is 140%; in the experiment on NCI-H322M lung, 119%; with HOP-62 NSCLC it was 107%; in the experiment on NCI-H460 lung it was 106%; in the experiment with NCI-H522 lung it was -10.6% (active); in the experiment on A549/ATCC NSCLC, 57.3%. Moreover, the figures for the growth with 786-0 renal, with COLO 205 colon and with DU-145 prostate were 113%, 135% and 123%, respectively.
With `CCc1ccc2c(c1)N(CCO)C1=C(C(=O)OC1)C2c1ccccc1` (stereo not given), the growth was 102% in the experiment on NCI-H226 lung; 115% in the experiment on NCI-H322M lung; 81.6% in the experiment on HOP-62 NSCLC; 109% in the experiment on NCI-H460 lung; 4.79% (active) with NCI-H522 lung; 104% with A549/ATCC NSCLC. Besides, the growth with 786-0 renal was 97.1%; with COLO 205 colon it was 109%; in the experiment with DU-145 prostate it was 115%.
For the compound `N#CCCN1C/C(=C/c2ccc(Cl)cc2)C(=O)/C(=C/c2ccc(Cl)cc2)C1`, the growth is -56.8% (active) in the experiment on NCI-H226 lung; -22.1% (active) in the experiment with NCI-H322M lung; -58% (active) with HOP-62 NSCLC; -49.9% (active) with NCI-H460 lung; -82.2% (active) in the experiment on NCI-H522 lung; -35.9% (active) in the experiment on A549/ATCC NSCLC. For the same compound, the growth in the experiment on 786-0 renal is -70.5% (active); in the experiment with COLO 205 colon, -84.3% (active); in the experiment on DU-145 prostate, -30.7% (active).
For the compound `O=C(Nc1nc2ccc(F)cc2s1)c1cc(-c2ccc(F)cc2)n2nc(-c3ccccc3)cc2n1`, the growth in the experiment on NCI-H226 lung was 105%; in the experiment on NCI-H322M lung, 111%; in the experiment with HOP-62 NSCLC, 64.1%; in the experiment on NCI-H460 lung, 59.5%; in the experiment with NCI-H522 lung, 98.9%; in the experiment on A549/ATCC NSCLC, 92.1%. Further, the growth with 786-0 renal is 101%; in the experiment with COLO 205 colon, 96.4%; in the experiment on DU-145 prostate it was 87%.
For the compound `CS(=O)(=O)Nc1ccc(Nc2c3ccccc3nc3cc([N+](=O)[O-])ccc23)cc1`, the growth in the experiment on NCI-H226 lung was 0.761% (active); with NCI-H322M lung it was 62.6%; in the experiment on HOP-62 NSCLC, 19.2%; in the experiment with NCI-H460 lung, 0.406% (active); with NCI-H522 lung, -51.5% (active); with A549/ATCC NSCLC it was 16.5%. The growth in the experiment on 786-0 renal is 6.96% (active); in the experiment with COLO 205 colon it was 17.1%; with DU-145 prostate it was 8.04% (active).

(Values after PubChem BioAssay (NCI).)
